The nature of test [1]: compounds altering circadian rhythm period length – cell-based, LOPAC library, luminescence reporter (AID 2774).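 Further: values are relative to mean of DMSO wells on each plate.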 The conditions noted are these: circadian reporter cells, at 7 µM, actives lie on both sides.
The subject of test [2] is Hepatitis C virus NS3 helicase. The experiment in a line: blockers of NS3h binding to ssDNA – biochemical, fluorescence polarization, LOPAC1280 library, primary screen (AID 687035; in the data active means inhibition above about 37%). The conditions noted are these: Purified HCV NS3 helicase, Cy5-dT15 ssDNA binding fluorescence polarization; stronger effect = higher value; concentration not given here. For orientation: In fluorescence polarisation assays a small probe gives low polarisation when free and higher when bound to something large.

Test [3] in a line: compounds altering Cy5-DNA-NS3h complex signal – biochemical, LOPAC1280, artefact control for HCV NS3 helicase inhibitor project (AID 687037). The conditions noted are these: Cy5-DNA-NS3h complex fluorescence interference counterscreen. In general terms: Counterscreens check selectivity or assay interference.
Test [4] relates to Aerobactin synthetase IucA (Klebsiella pneumoniae, hypervirulent). The experiment in a line: biochemical IucA inhibition screen of LOPAC library by absorbance (AID 1346212).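 Further: 100% = no compound wells and 0% = no enzyme wells.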 Particulars: IucA enzyme assay, absorbance (OD) readout; stronger effect = lower value;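 tested at 8 µM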.
A short description of test [5]: blockers of cellular phospholipid synthesis – cell-based, LOPAC library, screen 4, primary screen (AID 1347384). The conditions noted are these: animal cells, phospholipid biosynthesis inhibition screen; at 10 µM.
The target in test [6] is ATP-dependent translocase ABCB1 (Homo sapiens) (UniProt P08183). Description: P-glycoprotein substrate transport blockade – cell-based (AID 377; in the data active means fluorescence slope change above about 50%). The conditions noted are these: MDR1-expressing cells, fluorescent substrate accumulation slope; stronger effect = higher value; concentration not given here.
Sequence of ATP-dependent translocase ABCB1 (Homo sapiens) (P08183 whole entry, looked up): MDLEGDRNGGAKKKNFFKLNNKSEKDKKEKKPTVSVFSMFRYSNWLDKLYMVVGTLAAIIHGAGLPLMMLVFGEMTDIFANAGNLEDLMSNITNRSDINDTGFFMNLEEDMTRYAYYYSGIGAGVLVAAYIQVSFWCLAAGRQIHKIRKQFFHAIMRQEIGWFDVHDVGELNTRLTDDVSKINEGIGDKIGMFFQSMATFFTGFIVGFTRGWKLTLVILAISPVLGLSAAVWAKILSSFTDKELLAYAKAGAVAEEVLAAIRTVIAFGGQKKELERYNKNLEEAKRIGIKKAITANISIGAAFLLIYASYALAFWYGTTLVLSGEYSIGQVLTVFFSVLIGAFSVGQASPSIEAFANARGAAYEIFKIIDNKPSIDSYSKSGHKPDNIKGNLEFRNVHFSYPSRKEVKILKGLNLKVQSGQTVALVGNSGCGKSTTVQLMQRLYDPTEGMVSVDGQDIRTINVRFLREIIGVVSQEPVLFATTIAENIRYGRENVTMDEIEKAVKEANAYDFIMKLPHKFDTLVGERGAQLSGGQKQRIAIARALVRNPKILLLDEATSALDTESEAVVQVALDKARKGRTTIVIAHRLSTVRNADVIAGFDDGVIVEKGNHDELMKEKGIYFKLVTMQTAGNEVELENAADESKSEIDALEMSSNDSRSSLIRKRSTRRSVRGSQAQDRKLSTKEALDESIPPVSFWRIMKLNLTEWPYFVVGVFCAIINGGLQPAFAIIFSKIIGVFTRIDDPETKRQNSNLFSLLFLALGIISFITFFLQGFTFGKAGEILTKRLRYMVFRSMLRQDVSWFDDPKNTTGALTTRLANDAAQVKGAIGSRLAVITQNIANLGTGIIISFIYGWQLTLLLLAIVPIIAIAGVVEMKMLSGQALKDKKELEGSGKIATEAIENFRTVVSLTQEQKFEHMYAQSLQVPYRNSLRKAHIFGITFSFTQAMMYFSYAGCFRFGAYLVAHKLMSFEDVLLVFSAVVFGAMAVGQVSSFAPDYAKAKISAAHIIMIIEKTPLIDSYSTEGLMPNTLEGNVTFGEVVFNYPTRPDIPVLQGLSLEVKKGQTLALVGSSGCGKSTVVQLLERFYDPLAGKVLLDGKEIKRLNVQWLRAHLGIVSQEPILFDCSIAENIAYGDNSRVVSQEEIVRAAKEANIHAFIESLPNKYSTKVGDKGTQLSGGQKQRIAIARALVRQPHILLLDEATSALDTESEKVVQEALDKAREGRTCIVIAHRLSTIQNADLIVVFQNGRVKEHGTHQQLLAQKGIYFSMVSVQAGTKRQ
Test [7] can be described thus: blockers of polyQ-driven CASP3 activation – cell-based (AID 1583). Particulars: polyglutamine-induced caspase-3 activation, cell assay; stronger effect = higher value;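 tested at 10 µM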.
A short description of test [8]: restoration of touch response, mutant HTT neurons – whole organism, C. elegans mechanosensory neurons, N-terminal huntingtin (AID 1599). The conditions noted are these: C. elegans polyQ-huntingtin mechanosensory neurons, stronger effect = higher value.
Test [9] in a line: glutamate transport activators, MN-1 cells, MN-1 cell line (AID 1612).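 Further: tested at 1 µM final; 0% = mean of DMSO vehicle wells on each plate; positive means more glutamate uptake than control and negative means less.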 Particulars: MN-1 motor neuron cells, stronger effect = higher value.
Test [10] in a line: GFP-Q80 aggregate reduction, neuronal-like cells, cell-based, NGF-treated PC12, GFPQ80 (AID 1614).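 Further: lower means fewer inclusions and 0 means no inclusions at all.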 The conditions noted are these: PC12 NGF-treated GFP-polyQ80 inclusion reduction.
The nature of test [11]: 75Q-TubH aggregate inhibition, S. cerevisiae, yeast (AID 1616). The conditions noted are these: S. cerevisiae 75Q-TubH polyglutamine aggregation suppression; stronger effect = higher value.
The nature of test [12]: compounds altering viability of human ES cells (AID 493140).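 Further: cells exposed to compounds for four days before counting.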 Particulars: human embryonic stem cell survival screen; stronger effect = higher value.
Test [13] in a line: modulation of C. elegans fzo-1 (AID 1259413).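 Further: fzo-1 mutant C. elegans worms in liquid wells.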 Particulars: C. elegans fzo-1 modulator screen, mean read-out; stronger effect = higher value.
Test [14] concerns F380Y. The experiment in a line: BK channel mutant inhibitors and activators – cell-based, U2OS BacMam, thallium flux, beta subunits, selectivity assay, profiling panel (AID 1259406;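 active means thallium flux through the channel raised or lowered by more than 3 SD from vehicle-only wells, actives on both sides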;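 further: initial slope of Thallos dye fluorescence rise after thallium is added; log ratio against the mean of 0.3% DMSO vehicle wells on the same plate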). Particulars: U2OS BacMam BK variants, at 30 µM.
The subject of test [15] is F380Y/beta2Delta. The description is as above. The conditions noted are these: U2OS BacMam BK variants, at 30 µM.
Test [16] addresses Calcium-activated potassium channel subunit alpha-1 (Homo sapiens) + Leucine-rich repeat-containing protein 26 (Homo sapiens) (UniProt Q12791+Q2I0M4). Described as above. Particulars: U2OS BacMam BK variants, F380Y/Slo1WT/gamma1, at 30 µM.
Test [17] relates to R275C. The description is as above. Particulars: U2OS BacMam BK variants, at 30 µM.
For test [18], the system named is R275C/beta1. The test is described as above. The conditions noted are these: U2OS BacMam BK variants, at 30 µM.
The subject of test [19] is R275C/beta2Delta. The test is described as above. The conditions noted are these: U2OS BacMam BK variants, at 30 µM.
The subject of test [20] is R275C/Slo1WT/beta2. The description is as above. The conditions noted are these: U2OS BacMam BK variants, at 30 µM.

SMILES strings stand for the structures. “And” between values parts separate entries of the source, which are not always exact repeats. Equal values may be shown once. Inconclusive results are not listed. For part of these data: Entries with a potency or affinity are not part of this list. The source made the active and inactive calls. Unless noted, how the calls were made is not given here.

Sequence of Calcium-activated potassium channel subunit alpha-1 (Homo sapiens) + Leucine-rich repeat-containing protein 26 (Homo sapiens) (Q2I0M4 whole entry, looked up, one chain of several): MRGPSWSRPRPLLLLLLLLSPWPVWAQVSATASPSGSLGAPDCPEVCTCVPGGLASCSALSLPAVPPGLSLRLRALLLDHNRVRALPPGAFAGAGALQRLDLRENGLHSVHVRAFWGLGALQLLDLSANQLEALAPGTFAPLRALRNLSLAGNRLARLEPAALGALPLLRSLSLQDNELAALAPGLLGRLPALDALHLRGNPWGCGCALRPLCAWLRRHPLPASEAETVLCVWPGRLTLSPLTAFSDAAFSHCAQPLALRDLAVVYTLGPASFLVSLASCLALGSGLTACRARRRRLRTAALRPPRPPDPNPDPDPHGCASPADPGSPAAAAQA

With `CCC1(C2=NCCN2)Cc2ccccc2O1` (stereo not given), the period change in test [1] is 0.07 h (inactive). Moreover, the inhibition in test [2] was -1% (inactive). In addition, the fluorescence ratio (interference) in test [3] was 1 (inactive). In test [4], the remaining activity is 82.2% (inactive). Further, the compound was called inactive in [5].
For `c1ccc2nc(N3CCNCC3)ccc2c1`, the fluorescence slope change in [6] is 25.1% (inactive). Besides, in test [7], the inhibition is -24.6%. Also, the rescue above control in test [8] is -5.3. In addition, the glutamate uptake change in test [9] is -14.6%. This compound gave an inclusion score in [10] of 2. This compound showed an aggregation suppression score in [11] of 1.33. Besides, in test [1], the period change is -0.04 h (inactive). In addition, in test [12], the survival was 8.75 (inactive). The remaining activity in [4] is 114% (inactive).
On to `CC(C)N(CCC(C(N)=O)(c1ccccc1)c1ccccn1)C(C)C` (stereo not given), for which, in test [6], the fluorescence slope change was 52.1% (active). For the same compound, the inhibition in test [7] is -16.9%; in [2], 0% (inactive) and -1% (inactive). This compound also registered a rescue above control in [8] of -8.3. Also, in test [9], the glutamate uptake change stood at 24.3%. Also, the inclusion score in [10] worked out at 2. This compound registered an aggregation suppression score in test [11] of 1.38. Also, the period change in [1] was 0.265 hour (inactive) and -0.11 hour (inactive). Besides, in [12], the survival is 11.6 (inactive). The fluorescence ratio (interference) in test [3] was 1 (inactive). In addition, the mean signal in [13] is 254 (inactive). The remaining activity in test [4] is 98.9% (inactive) and 93.2% (inactive). Besides, the compound was called inactive in test [5]. The log fold change Tl+ flux in [14] was -0.0248 (inactive); in test [15], 0.00612 (inactive); in test [16], 0.0168 (inactive); in test [17], 0.00817 (inactive); in test [18], -0.022 (inactive); in test [19], -0.0143 (inactive). In addition, in test [20], the log fold change Tl+ flux is 0.00641 (inactive).
As to `COc1ccc(OC)c(C(O)C(C)N)c1` (stereo not given), the period change in [1] is 0.08 h (inactive). Besides, in test [12], the survival is 3.58 (inactive). Also, the inhibition in test [2] is -2% (inactive). For the same compound, the fluorescence ratio (interference) in test [3] was 1 (inactive). In test [4], the remaining activity was 112% (inactive). For the same compound, the call in test [5] was inactive.
On to `CCC1(c2ccc(N)cc2)CCC(=O)NC1=O` (stereo not given), for which the figures for the inhibition in test [7] and in [2] were 22.4% and -3% (inactive), respectively. Besides, the rescue above control in test [8] was 12.8. In test [9], the glutamate uptake change turned out to be 15.1%. In test [10], this compound returned an inclusion score of 2. In [11], this compound displayed an aggregation suppression score of 1.06. In addition, in test [1], the period change was 0.015 h (inactive). Besides, the survival in [12] was 19.8 (inactive). Moreover, the fluorescence ratio (interference) in test [3] is 1 (inactive). For the same compound, in test [13], the mean signal was 262 (inactive). In [5], the outcome was inactive. Also, the log fold change Tl+ flux in test [14] is 0.023 (inactive); in [15], -0.00163 (inactive); in test [16], -0.0199 (inactive); in [17], 0.0191 (inactive); in test [18], -0.00575 (inactive); in [19], -0.0116 (inactive). In addition, the log fold change Tl+ flux in test [20] was 0.0134 (inactive).
As to `Clc1ccc(CO/N=C(\Cn2ccnc2)c2ccc(Cl)cc2Cl)c(Cl)c1`, the mean signal in [13] was 187 (inactive).
On to `N[C@@H](Cc1ccc(N(CCCl)CCCl)cc1)C(=O)O`, for which, in test [6], the fluorescence slope change was 94.7% (active). Moreover, the inhibition in test [7] was found to be 9.42%. For the same compound, the rescue above control in test [8] is -0.78. In addition, in test [9], the glutamate uptake change amounted to 15.9%. The compound also had an aggregation suppression score in test [11] of 1.07. Besides, the remaining activity in [4] was 104% (inactive).
Turning to `CC(C)(C)NCC(O)c1ccccc1Cl` (stereo not given), the inhibition is 4.55% in [7] and -4% (inactive) in test [2]. Moreover, in test [8], the rescue above control was -6.12. Further, in test [9], the glutamate uptake change came to 2.34%. In test [10], the inclusion score came out at 2. This compound registered an aggregation suppression score in test [11] of 1.28. For the same compound, the period change in test [1] was -0.125 h (inactive). For the same compound, the fluorescence ratio (interference) in [3] was 1 (inactive). In addition, the remaining activity in [4] was 113% (inactive). The compound was called inactive in test [5].

A word on the inhibition: it is the drop in the measured response relative to a control, in per cent. One may read the remaining activity as the signal under treatment as a percentage of the control signal.

The values above are taken from PubChem BioAssay.
